# High-throughput results (PubChem BioAssay)
# Compounds with a hit are over-represented: about 7.4% of the library has one in this group of screens.
# FLuc modulator – counter-screen for miR-21 project: firefly luciferase inhibitors or activators | Potency, µM (top dose mostly 57.5 µM), without a hit: top-dose activity change, negative = inhibition, most hits filed as inhibitors | 360,000 tested, 6.9% active | purified FLuc, Km substrates, luminescence inhibition | AID 588342;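 further: plate controls were vehicle for no effect and reference inhibitor for full effect; nearly all actives have a fitted effect of over 55% in size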
#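 Purified P. pyralis luciferase (10nM final) with 10uM D-luciferin and 10uM ATP (Km levels) in 50mM Tris acetate pH 7.5, 10mM Mg acetate, 0.01% Tween-20, 0.05% BSA; qHTS 6-point titration, ~60 µM downward; luminescence read.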
# ELG1 genotox – induces genotoxicity in HEK293T cells with luciferase-tagged ELG1 | Potency, µM (series often up to 46 µM), without a hit: at the highest dose activity change, positive = activation, hits mostly activators | 330,000 tested, 1.3% active | AID 504466 | HEK293T ELG1-luciferase reporter, luminescence, 16 h; further: % of control where 0% means no effect; nearly all actives have a fitted effect of over 60% in size
#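 ELG1-luciferase HEK293T cells, 2,000/well; compound pinned in; 16 hr, 37 °C, 5% CO2; ONE-Glo, 30 min RT; luminescence on CCD imager.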
# SMN2 splice enh – SMN2 splice variant enhancement | HEK293 SMN2-luciferase splicing reporter, luminescence, 30-36 h | Potency, µM (doses to about 46.1 µM), inactives show top-dose activity change, positive = activation, hits mostly activators | 210,000 tested, 2.8% active | AID 1458; further: % of control where 0% means no effect; nearly all actives have a fitted effect of over 55% in size
#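 qHTS luciferase splicing reporter: luminescence rises when SMN2 exon 7 is included in transfected HEK293 cells. Compound exposure lasted 30-36 h at 37C, with 4.5 mM final sodium butyrate as control, followed by a ONE-Glo read.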
# NPC1 prom act – activators of NPC1 promoter; Huh7 NPC1 promoter luciferase reporter, 24 h; Potency, µM (highest dose often 9.22 µM), for inactives: at the top dose activation, hits mostly activators; 320,000 tested, 2.4% active; AID 485313; further: % of control where 0% means no effect; nearly all actives have a fitted effect of over 60% in size
#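 Stable NPC1-promoter luciferase Huh7 line; cpd (DMSO) 24 h, 37 °C, 5% CO2; Amplite luciferase reagent 10 min RT; luminescence readout. qHTS format.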
# Rab9 promoter act – activates the Rab9 promoter; 320,000 tested, 2.8% active; Huh7 Rab9 promoter-luciferase reporter, luminescence, 24 h; AID 485297; Potency, µM (highest dose often 9.22 µM), without a hit: at the top dose activation, negative = inhibition, hits mostly activators; further: % of control where 0% means no effect; nearly all actives have a fitted effect of over 60% in size
#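 Steps: seed 1500 Huh7 Rab9-luc cells per well, rest 2 h at 37 °C; add compound in DMSO; incubate 24 h; add luciferase reagent, 10 min ambient; read luminescence.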
# Active calls of the source: *; ? = inconclusive; . = no result shown. The call rests on the fitted dose curve; in most records, active means well fitted curve in the direction sought with a large enough effect; inconclusive means small, poorly fitted or top-dose-only effect, or another doubt; inactive means no such curve, though single readings can be large; an effect the other way counts as inactive or inconclusive. Potency means the concentration at half of the fitted maximal effect.
SMILES,FLuc modulator,ELG1 genotox,SMN2 splice enh,NPC1 prom act,Rab9 promoter act
CC(C)c1ccc2nc(NC(=O)C3CC3)sc2c1,7.57µM*,?,.,1.58µM*,1.58µM*
CCOC(=O)c1sc(=NC(=O)c2ccc(Cl)s2)n(C)c1C,0.675µM*,1.16µM*,7.94µM*,?,?
COc1ccc(NC(=O)c2ccccc2NC(=O)C2CCCO2)cc1 (stereo not drawn),-10.1%,?,20µM*,25.7%,?
CCC(C(=O)NCc1ccccc1OC)c1ccccc1 (stereo not drawn),-4.1%,-2.1%,2.8%,-4.0%,-5.2%
C(=N/n1c2ccccc2c2ccccc21)/c1ccco1,0.0%,-9.1%,?,-5.3%,-1.7%
COc1ccc(C(=O)c2sc3nc4c(c(C(F)(F)F)c3c2N)CN(C(C)=O)CC4)cc1OC,-1.9%,.,-12.0%,.,.
O=C(/C=C/N1CCOCC1)c1ccc(-c2ccccc2)cc1,10.7µM*,17.0%,?,1.78µM*,3.16µM*
COc1ccc(/C=N/Nc2ccccc2C(=O)O)cc1Cn1cc([N+](=O)[O-])cn1,19µM*,11.8%,.,26.7%,21.8%
OC1CCCN(c2c3c(nc4cc(-c5cccc(F)c5)nn24)CCCC3)C1 (stereo not drawn),?,?,11.2µM*,?,?
COc1cc(NC(=O)COCc2cc(-c3ccc(F)cc3)on2)cc(OC)c1OC,-1.1%,.,-51.6%,.,.
COc1ccc(NC(=O)c2coc(=O)c3ccccc23)cc1OC,4.4%,.,?,.,.
O=C(c1ccc([N+](=O)[O-])s1)N1CCc2ccccc21,-4.6%,4.6%,.,16.2%,28.7%
CCOc1ccc(/C=C2\CCC(C3CCCC3)C2=O)cc1 (stereo not drawn),0.536µM*,?,.,3.55µM*,3.98µM*
